Data taken from PubChem BioAssay (EPA / NIEHS).
“And” between values parts separate entries of the source, which are not always exact repeats. Equal entries are not always repeated. Inconclusive results are not listed. More than one record can exist for a structure, and the calls need not agree. The source made the active and inactive calls. Rule for the calls, unless noted: active = hit-call score of the fitted dose curve at least 0.9, where 1 is the maximum; inconclusive = response in the unintended direction; inactive = score below 0.9.

Key:
[1] = biological target: Estrogen receptor (Homo sapiens) (UniProt P03372); assay: OT_ERa_GFPERaERE_0480: Odyssey Thera (OT) 8-hour HeLa Transcription Induction Assay for Estrogen Receptor (AID 2283381; active = hit-call score of the fitted dose curve at least 0.9, where 1 is the maximum; inactive = score below 0.9)
Procedure, shortened: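 GFP-ERE reporter, HeLa, 8 h exposure. Readout: fluorescence microscopy, high-content image analysis. Fit direction positive vs DMSO negative control.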

[2] = biological target: Estrogen receptor (Homo sapiens) (UniProt P03372); assay: OT_ERa_GFPERaERE_0120: Odyssey Thera (OT) 2-hour HeLa Transcription Induction Assay for Estrogen Receptor (AID 2283382)
Procedure, shortened: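 Fluorescence microscopy read-out: inducible fluorescent protein reporter in HeLa cells, imaged 2 h post-dose. Signal increase over DMSO negative control fitted as single primary endpoint via high content image analysis.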

[3] = biological target: Bile acid receptor (Homo sapiens) (UniProt Q96RI1); assay: OT_FXR_FXRSRC1_0480: Odyssey Thera (OT) 8-hour HEK293T Protein-Complementation Assay for Farnesoid X receptor/SRC-1 Co-activator (AID 2283383)
Procedure, shortened: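 Fluorescence intensity read-out, 8 h post-dose, HEK293T protein-fragment complementation; FXR bait and SRC-1 prey each linked to reporter fragments. Activity scored as signal increase over DMSO negative control.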

[4] = biological target: Bile acid receptor (Homo sapiens) (UniProt Q96RI1); assay: OT_FXR_FXRSRC1_1440: Odyssey Thera (OT) 24-hour HEK293T Protein-Complementation Assay for Farnesoid X receptor/SRC-1 Co-activator (AID 2283384)
Procedure, shortened: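 Fluorescence readout, 24 h post-dose, HEK293T; FXR and SRC-1 fused to complementary reporter fragments, association reconstitutes signal. Positive-direction fit vs DMSO baseline.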

[5] = biological target: Retinoic acid receptor RXR-alpha (Homo sapiens) (UniProt P19793); assay: OT_NURR1_NURR1RXRa_0480: Odyssey Thera (OT) 8-hour HEK293T Protein Complementation Assay for Nurr1/retinoid X receptor (RXR) (AID 2283385)
Procedure, shortened: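 Read-out: fluorescence from protein-fragment complementation between Nurr1 and RXRα in human HEK293T cells, 8 h after dosing. DMSO served as negative control; increased signal counted as activity.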

[6] = biological target: Retinoic acid receptor RXR-alpha (Homo sapiens) (UniProt P19793); assay: OT_NURR1_NURR1RXRa_1440: Odyssey Thera (OT) 24-hour HEK293T Protein Complementation Assay for Nurr1/retinoid X receptor (RXR) (AID 2283386)
Procedure, shortened: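 Fluorescence PCA read-out; HEK293T; 24 h post-dose; bait/prey fused to reporter fragments; gain-of-signal fit vs DMSO negative control.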

[7] = biological target: Peroxisome proliferator-activated receptor gamma (Homo sapiens) (UniProt P37231); assay: OT_PPARg_PPARgSRC1_0480: Odyssey Thera (OT) 8-hour Protein-Complementation Assay for Peroxisome Proliferator-activated Receptor Gamma / SRC-1 Co-activator (AID 2283387);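 note: nuclear to cytoplasmic split Venus YFP fluorescence ratio reporting PPARg SRC-1 interaction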
Procedure, shortened: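 Read-out: 488 nm N/C fluorescence ratio from complemented Venus YFP fragments, ≥350 cells per image, gain-of-signal fitted against DMSO baseline. Fusions of PPARg/SRC-1 with IFP1/IFP2 expressed transiently in HEK293T; compounds applied 8 h.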

[8] = biological target: Peroxisome proliferator-activated receptor gamma (Homo sapiens) (UniProt P37231); assay: OT_PPARg_PPARgSRC1_1440: Odyssey Thera (OT) 24-hour Protein-Complementation Assay for Peroxisome Proliferator-activated Receptor Gamma/ SRC-1 Co-activator (AID 2283388);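 note: nuclear to cytoplasmic ratio of reconstituted Venus YFP fluorescence in fixed imaged cells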
Procedure, shortened: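 Transient HEK293T, YFP fragments 1-158/159-239 (mutant IFP1/IFP2) fused to PPARg/SRC-1; 24 h dosing; fix 4% formaldehyde, Draq5; Opera imaging 488/635 nm; N/C ratio, gain vs DMSO.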

[9] = biological target: rat Serotonin Transporter (SERT), Slc6a4 (gene 25553) (UniProt P31652); assay: NVS_TR_rSERT: NovaScreen (NVS) Transporter Assay for rat Serotonin Transporter (SERT) (AID 2283375)
Procedure, shortened: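 Steps: rat forebrain membranes dosed with chemical (25 uM duplicate primary; concentration series for actives); 1 h incubation; labelled ligand bound, filtered, counted by scintillation. Activity scored as signal loss vs DMSO.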

[10] = biological target: Agonist Androgen Response Element (ARE), AR (gene 367) (UniProt P10275); assay: OT_AR_ARELUC_AG_1440: Odyssey Thera (OT) 24-hour CHO-K1 Luciferase Assay for Agonist Androgen Response Element (ARE) (AID 2283379)
Procedure, shortened: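 Gain-of-signal reporter endpoint: cells (CHO-K1, hamster) are treated 24 h, luciferin/ATP reagent added, and luminescence compared with DMSO baseline.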

Measured: AC50

Sequence of Agonist Androgen Response Element (ARE), AR (gene 367) (P10275 whole entry, looked up): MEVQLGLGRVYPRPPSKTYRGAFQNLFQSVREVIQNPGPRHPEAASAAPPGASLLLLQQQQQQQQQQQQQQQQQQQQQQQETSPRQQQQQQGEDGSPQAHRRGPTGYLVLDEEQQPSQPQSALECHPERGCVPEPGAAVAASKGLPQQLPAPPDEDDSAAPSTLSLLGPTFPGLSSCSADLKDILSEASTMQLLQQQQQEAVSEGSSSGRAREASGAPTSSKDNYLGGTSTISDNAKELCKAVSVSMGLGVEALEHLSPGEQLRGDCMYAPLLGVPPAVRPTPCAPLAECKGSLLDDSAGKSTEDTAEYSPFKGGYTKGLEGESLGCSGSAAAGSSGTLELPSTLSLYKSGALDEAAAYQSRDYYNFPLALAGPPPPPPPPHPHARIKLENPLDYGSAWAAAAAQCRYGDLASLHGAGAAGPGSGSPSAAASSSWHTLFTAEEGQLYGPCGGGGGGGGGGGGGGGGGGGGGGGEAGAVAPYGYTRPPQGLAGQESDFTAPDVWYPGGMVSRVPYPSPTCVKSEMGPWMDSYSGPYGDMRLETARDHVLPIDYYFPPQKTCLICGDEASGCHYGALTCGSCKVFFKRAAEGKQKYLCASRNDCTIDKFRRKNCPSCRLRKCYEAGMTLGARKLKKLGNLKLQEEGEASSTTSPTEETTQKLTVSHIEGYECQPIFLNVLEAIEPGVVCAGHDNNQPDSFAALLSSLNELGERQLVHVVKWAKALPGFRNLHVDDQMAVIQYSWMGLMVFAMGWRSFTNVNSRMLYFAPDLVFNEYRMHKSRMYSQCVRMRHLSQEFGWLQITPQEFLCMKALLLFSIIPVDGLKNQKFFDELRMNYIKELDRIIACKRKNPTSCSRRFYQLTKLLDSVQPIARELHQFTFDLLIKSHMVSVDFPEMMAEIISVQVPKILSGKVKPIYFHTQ
Sequence of Peroxisome proliferator-activated receptor gamma (Homo sapiens) (P37231 whole entry, looked up, the tested form may be a part): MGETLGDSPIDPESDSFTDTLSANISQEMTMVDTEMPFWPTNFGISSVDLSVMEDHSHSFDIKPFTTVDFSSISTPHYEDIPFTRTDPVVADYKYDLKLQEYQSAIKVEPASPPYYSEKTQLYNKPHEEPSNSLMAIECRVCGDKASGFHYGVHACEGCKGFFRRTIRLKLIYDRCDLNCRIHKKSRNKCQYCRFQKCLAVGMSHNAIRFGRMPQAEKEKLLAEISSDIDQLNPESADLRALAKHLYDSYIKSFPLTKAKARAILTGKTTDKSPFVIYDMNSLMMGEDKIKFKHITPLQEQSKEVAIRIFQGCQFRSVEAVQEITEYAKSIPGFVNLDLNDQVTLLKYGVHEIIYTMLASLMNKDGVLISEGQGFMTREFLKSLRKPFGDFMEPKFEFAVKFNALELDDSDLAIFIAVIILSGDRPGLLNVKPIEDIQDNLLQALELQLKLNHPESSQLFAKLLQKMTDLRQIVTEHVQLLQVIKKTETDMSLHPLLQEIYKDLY
Sequence of rat Serotonin Transporter (SERT), Slc6a4 (gene 25553) (P31652 whole entry, looked up): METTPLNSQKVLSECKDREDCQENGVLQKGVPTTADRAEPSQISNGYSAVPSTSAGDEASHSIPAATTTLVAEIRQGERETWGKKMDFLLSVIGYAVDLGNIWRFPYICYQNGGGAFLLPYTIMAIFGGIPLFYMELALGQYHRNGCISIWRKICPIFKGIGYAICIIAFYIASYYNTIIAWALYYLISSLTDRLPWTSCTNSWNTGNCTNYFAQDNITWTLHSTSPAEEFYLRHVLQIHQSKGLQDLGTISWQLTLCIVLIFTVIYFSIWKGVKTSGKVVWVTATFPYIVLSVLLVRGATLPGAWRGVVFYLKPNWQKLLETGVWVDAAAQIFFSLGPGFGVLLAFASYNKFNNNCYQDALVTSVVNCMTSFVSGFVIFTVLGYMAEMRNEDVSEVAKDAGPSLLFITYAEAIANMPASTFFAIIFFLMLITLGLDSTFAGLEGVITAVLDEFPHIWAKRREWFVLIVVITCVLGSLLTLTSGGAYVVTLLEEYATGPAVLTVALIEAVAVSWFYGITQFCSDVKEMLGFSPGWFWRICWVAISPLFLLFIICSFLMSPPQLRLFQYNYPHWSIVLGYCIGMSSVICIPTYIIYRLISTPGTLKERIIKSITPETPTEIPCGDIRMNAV
Sequence of Retinoic acid receptor RXR-alpha (Homo sapiens) (P19793 whole entry, looked up, the tested form may be a part): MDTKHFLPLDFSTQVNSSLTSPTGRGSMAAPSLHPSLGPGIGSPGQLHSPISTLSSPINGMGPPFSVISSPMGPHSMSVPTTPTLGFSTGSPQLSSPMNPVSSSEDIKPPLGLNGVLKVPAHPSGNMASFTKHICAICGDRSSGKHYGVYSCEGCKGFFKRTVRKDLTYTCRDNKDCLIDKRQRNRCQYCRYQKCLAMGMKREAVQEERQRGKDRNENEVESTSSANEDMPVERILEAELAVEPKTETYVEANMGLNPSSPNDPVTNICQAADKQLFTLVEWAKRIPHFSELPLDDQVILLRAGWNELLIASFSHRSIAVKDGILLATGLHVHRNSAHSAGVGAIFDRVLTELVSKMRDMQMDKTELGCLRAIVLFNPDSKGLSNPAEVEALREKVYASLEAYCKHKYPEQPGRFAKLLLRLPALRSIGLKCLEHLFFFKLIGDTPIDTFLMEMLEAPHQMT
Sequence of Estrogen receptor (Homo sapiens) (P03372 whole entry, looked up): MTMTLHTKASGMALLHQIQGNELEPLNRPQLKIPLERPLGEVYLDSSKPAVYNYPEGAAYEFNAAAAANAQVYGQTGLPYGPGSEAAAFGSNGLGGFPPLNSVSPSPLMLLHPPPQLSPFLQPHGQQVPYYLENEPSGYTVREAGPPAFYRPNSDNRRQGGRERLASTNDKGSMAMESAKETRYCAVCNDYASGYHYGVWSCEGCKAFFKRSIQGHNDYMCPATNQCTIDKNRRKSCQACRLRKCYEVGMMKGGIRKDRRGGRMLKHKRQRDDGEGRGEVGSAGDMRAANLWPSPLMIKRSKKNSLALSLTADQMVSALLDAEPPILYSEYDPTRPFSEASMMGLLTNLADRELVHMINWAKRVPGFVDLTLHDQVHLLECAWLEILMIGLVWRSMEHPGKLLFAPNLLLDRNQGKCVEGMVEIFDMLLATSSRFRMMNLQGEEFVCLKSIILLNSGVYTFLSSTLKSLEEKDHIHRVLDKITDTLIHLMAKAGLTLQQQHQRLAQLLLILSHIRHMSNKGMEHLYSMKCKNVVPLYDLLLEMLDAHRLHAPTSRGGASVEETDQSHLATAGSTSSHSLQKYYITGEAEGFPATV
Sequence of Bile acid receptor (Homo sapiens) (Q96RI1 whole entry, looked up, the tested form may be a part): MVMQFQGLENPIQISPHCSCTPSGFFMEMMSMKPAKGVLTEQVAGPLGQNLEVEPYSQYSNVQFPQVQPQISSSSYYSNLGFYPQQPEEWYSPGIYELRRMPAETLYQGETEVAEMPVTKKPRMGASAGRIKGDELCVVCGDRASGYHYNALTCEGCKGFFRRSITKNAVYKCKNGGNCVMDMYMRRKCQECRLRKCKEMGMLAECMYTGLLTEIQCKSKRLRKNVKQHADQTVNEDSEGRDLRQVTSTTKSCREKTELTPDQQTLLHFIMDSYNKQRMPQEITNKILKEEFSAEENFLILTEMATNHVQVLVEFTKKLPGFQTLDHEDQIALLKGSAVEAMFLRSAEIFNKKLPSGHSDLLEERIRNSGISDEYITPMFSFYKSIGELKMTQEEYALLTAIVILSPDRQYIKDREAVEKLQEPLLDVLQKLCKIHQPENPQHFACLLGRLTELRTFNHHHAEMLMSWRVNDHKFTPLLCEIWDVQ

CCCCc1oc2ccccc2c1C(=O)c1cc(I)c(OCCN(CC)CC)c(I)c1
inactive: [1] | [2] | [5] | [7] | [8]
active: [3] 9.16 µM | [4] 8.87 µM | [5] 8.75 µM | [6] 8.94 µM and 8.82 µM

CN(C)CCOC(c1ccccc1)c1ccccc1
inactive: [10] | [1] | [2] | [5] | [6]
active: [9] 12.6 µM | [6] 6.73 µM

CCCCCC(C)OC(=O)COc1ccc(Cl)c2cccnc12 (stereo not given)
active: [3] 44 µM | [4] 22.7 µM | [5] 15 µM
inactive: [1] | [2] | [6] | [7] | [8]

CCCCc1ccc2ccccc2c1S(=O)(=O)O
active: [10] 13.3 µM
inactive: [1] | [2] | [3] | [7] | [8]

O=C(O)c1cccc(C(=O)O)n1
inactive: [1] | [2] | [5] | [6] | [7] | [8]

Cc1cc(C(=C2C=CC(=Nc3ccc(S(=O)(=O)O)cc3)C=C2)c2ccc(Nc3ccc(S(=O)(=O)O)cc3)cc2)cc(S(=O)(=O)O)c1N
inactive: [10] | [1] | [2] | [3] | [4] | [7] | [8]

CCCCCCC(C)(C)C(=O)O
inactive: [10] | [1] | [2] | [3] | [4] | [5] | [6] | [7] | [8]

CC(O)COc1ccccc1 (stereo not given)
inactive: [10] | [6] | [7] | [8]

CCCCCCCCCCCCCCCCCC[N+](C)(C)Cc1ccccc1
active: [9] 7.73 µM

C=CC(C)(CCC=C(C)C)OC(C)=O (stereo not given)
active: [3] 76 µM
inactive: [1] | [2] | [4] | [5] | [7] | [8]

CC(=O)Nc1ccc(O)cc1
inactive: [10] | [6] | [7] | [8]

O=C(c1ccccc1)c1ccccc1
inactive: [10] | [3] | [5] | [6]

COc1cc([N+](=O)[O-])ccc1N
active: [4] 28 µM
inactive: [10] | [1] | [2] | [3] | [5] | [6] | [8]

CN(Cc1cnc2nc(N)nc(N)c2n1)c1ccc(C(=O)N[C@@H](CCC(=O)O)C(=O)O)cc1
inactive: [10] | [1] | [2] | [3] | [4] | [5] | [6] | [7] | [8]

CCCCCCc1ccc(N)cc1
active: [3] 17 µM | [4] 6.61 µM
inactive: [10] | [1] | [2] | [5] | [6] | [7] | [8]

CCc1ccccc1O
inactive: [1] | [2] | [3] | [7] | [8]

NC(=NCCCCCCN=C(N)/N=C(\N)Nc1ccc(Cl)cc1)/N=C(\N)Nc1ccc(Cl)cc1
active: [9] 0.322 µM | [1] 24.5 µM | [2] 28.6 µM
inactive: [10] | [7] | [8]

N=C(N)c1ccc(OCCCCCOc2ccc(C(=N)N)cc2)cc1
inactive: [1] | [2] | [5] | [7] | [8]

CCCCCCCCCC=CCC1CC(=O)OC1=O (stereo not given)
inactive: [1] | [2] | [3] | [4] | [5] | [7] | [8]
active: [10] 21.2 µM

O=C1OC2(c3ccccc31)c1cc(I)c(O)c(I)c1Oc1c2cc(I)c(O)c1I
inactive: [5]
active: [9] 0.953 µM

CCCCCCCCCCCCOC(=O)c1cc(O)c(O)c(O)c1
inactive: [4] | [7] | [8]
active: [1] 49.2 µM | [2] 84.1 µM

Clc1ccc(Nc2nnc(Cc3ccncc3)c3ccccc23)cc1
inactive: [9]

NCc1cccc(CN)c1
inactive: [1] | [2] | [4] | [6] | [7] | [8]

Cc1cc(Cc2cc(C)cc(C(C)(C)C)c2O)c(O)c(C(C)(C)C)c1
inactive: [1] | [2]

NCCN
inactive: [1] | [2]
